Screening data as filed in PubChem.
A selection: hits, their analogues and other compounds. The true share with any hit is near 3.5%.
Anthrax LF inh2 – blocks Bacillus anthracis lethal factor protease; P15917; multiplex microsphere protease cleavage assay, LF; inhibition, % at 10 µM; 360,000 tested, 0.12% active; AID 588501
Target sequence (P15917 whole entry, looked up): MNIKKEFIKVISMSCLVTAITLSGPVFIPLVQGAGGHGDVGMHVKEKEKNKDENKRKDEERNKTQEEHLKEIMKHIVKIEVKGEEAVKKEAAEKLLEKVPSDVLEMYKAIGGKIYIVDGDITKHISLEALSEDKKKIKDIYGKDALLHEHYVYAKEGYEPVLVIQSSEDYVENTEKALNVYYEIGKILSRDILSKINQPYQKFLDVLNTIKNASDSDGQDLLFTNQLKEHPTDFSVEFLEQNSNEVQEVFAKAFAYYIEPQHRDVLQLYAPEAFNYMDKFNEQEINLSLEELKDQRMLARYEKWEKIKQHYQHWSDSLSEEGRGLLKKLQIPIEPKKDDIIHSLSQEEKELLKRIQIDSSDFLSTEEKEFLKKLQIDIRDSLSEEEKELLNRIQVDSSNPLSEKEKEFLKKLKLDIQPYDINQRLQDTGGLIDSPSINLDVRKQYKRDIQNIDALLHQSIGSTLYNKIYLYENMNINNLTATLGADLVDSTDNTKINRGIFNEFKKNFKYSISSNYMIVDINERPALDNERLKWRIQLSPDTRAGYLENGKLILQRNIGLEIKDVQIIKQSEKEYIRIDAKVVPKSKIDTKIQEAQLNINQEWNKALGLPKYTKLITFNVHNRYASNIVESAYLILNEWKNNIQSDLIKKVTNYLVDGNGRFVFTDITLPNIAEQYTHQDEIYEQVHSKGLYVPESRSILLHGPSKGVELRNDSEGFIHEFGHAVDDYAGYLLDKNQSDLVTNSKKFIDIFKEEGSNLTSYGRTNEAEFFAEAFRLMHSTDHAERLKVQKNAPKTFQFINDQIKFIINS
BoNT F protease – BoNT F light chain protease inhibition. inhibition, % at 10 µM. 360,000 tested, 0.22% active. Multiplex microsphere protease cleavage assay, flow cytometry. AID 588497; in the data active = inhibition above about 35%, passing the limit was not always enough; inconclusive = no clear call, values can overlap the other calls
Autofluor counter – flagged as autofluorescent in microsphere protease counterscreen; compound autofluorescence counterscreen, microsphere flow cytometry; active compounds read high; fluorescence intensity (concentration not given with the values); 360,000 tested, 3.1% active; AID 624483; in the data active = fluorescence intensity above about 16000; inconclusive = no clear call, values can overlap the other calls
BoNT-A LC inh2 – BoNT A light chain protease inhibition. multiplex microsphere protease substrate cleavage, flow cytometry. inhibition, % at 10 µM. 360,000 tested, 0.17% active. AID 588499
Numbers stand for hits; 0 = inactive; ? = inconclusive. Cut-off read from the data, not from the text of the source, unless noted: active = inhibition above about 30%; inconclusive = no clear call, values can overlap the other calls; inactive = below that.

SMILES | Anthrax LF inh2 | BoNT F protease | Autofluor counter | BoNT-A LC inh2
COc1cccc(NC(=O)CSc2nc3c(c(-c4ccco4)c2C#N)CCCC3)c1 | 0 | 0 | 23093 | ?
CC(C)(CCO)Nc1ncnc2onc(-c3ccc(F)cc3)c12 | 0 | 0 | 0 | 0
COCCNC(=O)c1ccc2c(c1)NC(=O)CS2 | 0 | 0 | 19046 | 0
COC(=O)NNC(=O)c1ccc(C)c(Br)c1 | 0 | 0 | 0 | 0
COc1ccc(C(=O)n2cnc3ccccc32)cc1 | 0 | 0 | 0 | 0
O=C(Nc1ccc(N2CCCCC2)cc1)c1ccccc1 | 0 | 0 | 0 | 0
O=C(CN1C(=O)C2CCCCC2C1=O)OCC(=O)c1ccc(F)cc1 (stereo not drawn) | 0 | 0 | 0 | 0
COc1cccc(-c2ccc3nccn3c2)c1 | 0 | 0 | 0 | 0
COc1ccc(NCC(=O)Nc2ccccc2C#N)cc1Cl | 0 | 0 | 21530 | 0
CCN(CC)C(=O)C1CCCN(C/C(C)=C/c2ccccc2)C1 (stereo not drawn) | 0 | 0 | 0 | 0
CCn1c(SCC(=O)N2CCCC(C)C2)nnc1-c1ccc(S(=O)(=O)N2CCN(C)CC2)cc1 (stereo not drawn) | 0 | 0 | 0 | 0
CN(C)S(=O)(=O)c1ccc(NC(=O)CN2C(=O)NC3(CCCC3)C2=O)cc1 | 0 | 0 | ? | 0
Clc1ccccc1-c1nnc2sc(-c3ccccn3)nn12 | 0 | 0 | 21229 | ?
CCOC(=O)C1CCN(Cc2ccc(F)c(Br)c2)CC1 | 0 | 0 | 20738 | ?
O=c1[nH]c(CN2CCCCC2)nc2ccccc12 | 0 | 0 | 0 | 0
Cn1cc(CN2CCN(c3ccccc3)CC2)c2ccccc21 | 0 | 0 | 21941 | 0
COC(=O)Nc1nnc(-c2ccncc2)s1 | 0 | 0 | 22886 | 0
O=C(N1CCN(c2ccccc2)CC1)C(F)(F)C(F)F | 0 | 0 | 20656 | 0
O=C(c1cccn2c(=O)c3cc(Cl)ccc3nc12)N1CCN(Cc2ccc3c(c2)OCO3)CC1 | 0 | 0 | 16508 | 0
CC1CCCC(N2CCN(C(=O)c3cccc(F)c3)CC2)C1 (stereo not drawn) | 0 | 0 | 0 | 0
O=C(c1cccs1)N1CCN(CCCc2ccccc2)CC1 | 0 | 0 | 21596 | 0
Clc1ccccc1-c1nnc2sc(-c3ccco3)nn12 | 0 | 0 | 23775 | 0
CCOc1ccc(NC(=O)CN(C)C(=O)c2ccc3c(c2)C(=O)N(CCC(C)C)C3=O)cc1OCC | 0 | 0 | 0 | 0
O=C(Cn1c(C(F)(F)F)nc2ccccc21)OCC(=O)c1c[nH]c2ccccc12 | 0 | 0 | 0 | 57
CCn1c(C)c(C(=O)c2ccccc2)c(C#N)c1C(=O)O | 0 | 0 | 0 | 0
SMILES | Anthrax LF inh2 | BoNT F protease | Autofluor counter | BoNT-A LC inh2
O=C(CCSc1nccn1Cc1ccccc1)N1CCOCC1 | 0 | 0 | 20488 | 0
CCN1CCCC1CNC(=O)C1CCN(Cc2nc(-c3cccc(Br)c3)oc2C)CC1 (stereo not drawn) | 0 | 0 | 18142 | 0
CCCCNC(=O)Nc1cc(C)on1 | 0 | 0 | 20643 | 0
CN(C)/C=C(/C(=O)c1ccc(Cl)cc1Cl)S(=O)(=O)c1ccc(Cl)cc1 | 0 | 0 | 0 | 0
O=C(CN1CCCCCC1)Nc1ccccc1 | 0 | 0 | 0 | 0
O=C(Cn1nc(C(=O)O)c2ccccc2c1=O)Nc1cc(S(=O)(=O)N2CCCCC2)ccc1Cl | 0 | 0 | 0 | 0
CCn1cc(C(=O)c2ccccc2)c2ccccc21 | 0 | 0 | 22254 | ?
O=C1NCCn2ccc(=O)cc21 | 0 | 0 | 0 | 0
O=C(Cn1cc([N+](=O)[O-])cn1)N1N=C(C(F)F)CC1(O)C(F)F (stereo not drawn) | 0 | 0 | 22225 | 0
CCc1ccc(Cn2nnc(C(=O)Nc3cccc(C)c3)c2N)cc1 | 0 | 0 | 0 | 0
CCCC(=O)Nc1ccccc1NC(=O)C1CCCCC1 | 0 | 0 | 23241 | 0
CC(C)OCC(O)CN1CCNCC1 (stereo not drawn) | 0 | 0 | 0 | 0
NCCN=C1NS(=O)(=O)c2ccccc21 | 0 | 0 | 0 | 0
CCCC(Oc1ccc(Br)cc1)c1nc2c3cc(OC)c(OC)cc3nc(=S)n2[nH]1 (stereo not drawn) | 0 | 0 | 0 | 0
CCC(C)(C)n1nnnc1C(c1cc2cc(OC)c(OC)cc2[nH]c1=O)N1CCc2ccccc21 (stereo not drawn) | 0 | 0 | 24005 | 0
COC(=O)[C@@]1(Cc2ccc(OC)cc2)[C@H]2c3cc(C(=O)N4CCCC4)n(Cc4ccsc4Br)c3C[C@H]2CN1C(=O)c1ccccc1 | 0 | 0 | 0 | 0
CCC(=O)Oc1ccc2c(=O)c(-c3ccc4ccccc4n3)c(CC)oc2c1C | 0 | 0 | 0 | 0
CCN(CC)S(=O)(=O)c1cccc(C(=O)NC(C)C(c2cccs2)N2CCCC2)c1 (stereo not drawn) | 0 | 0 | 17341 | 0
C[C@@H]1CN([C@@H](C)CO)C(=O)CCCn2cc(nn2)CO[C@H]1CN(C)S(=O)(=O)c1cn(C)cn1 | 0 | 0 | 0 | 0
Cc1sc2ncnc(SCC(=O)NC3CC3)c2c1C | 0 | 0 | 24257 | 0
CCOc1ccc(-c2nnc(SCc3nc4ccccc4[nH]3)n2N)cc1 | 0 | 0 | 22829 | 0
CCN(CCNC(=O)CN1CCN(Cc2ccc(Cl)cc2)C1=O)c1ccccc1 | 0 | 0 | 0 | 0
O=[N+]([O-])c1ccccc1C=NNc1ccccc1 | 0 | 0 | 0 | 0
O=C(COc1ccccc1[N+](=O)[O-])NCCCN1CCCC1=O | 0 | 0 | 0 | 0
CCc1nc2ccc(C(=O)N(CC)CCN(C)C)cn2c1N(C=O)CCC(C)C | 0 | 0 | 0 | 0
SMILES | Anthrax LF inh2 | BoNT F protease | Autofluor counter | BoNT-A LC inh2
N#CCCC(CCC#N)(CCC#N)c1cc[n+](CCc2ccccn2)cc1 | 0 | 0 | 0 | 0
Cc1[nH]c2ccccc2c1C(=O)COC(=O)Cn1c(C(F)(F)F)nc2ccccc21 | 0 | 0 | 0 | 0
O=S(=O)(c1ccc2c(c1)OCCO2)N1CCC(c2nc3ccc(Cl)cc3[nH]2)CC1 | 0 | 0 | 0 | 0
CCc1ccccc1NC(=O)C1CC(c2ccc(F)cc2)=NO1 (stereo not drawn) | 0 | 0 | 0 | 0
C=CCn1c(N(C)C)nc2c1c(=O)[nH]c(=O)n2C | 0 | 0 | 0 | 0
CCCCN(CCCC)CCCNC(=O)CC1Oc2ccc(C)cc2NC1=O (stereo not drawn) | 0 | 0 | 23832 | 0
COc1cc(N2CCOCC2)ncn1 | 0 | 0 | 23005 | ?
CN(Cc1cnn(-c2ccc(F)cc2)c1)C(=O)[C@H]1O[C@@H](n2cnc3c(N)ncnc32)[C@H](O)[C@@H]1O | 0 | 0 | 0 | 0
c1ccc(OCCNc2nc(NCC3CC3)nc3ccsc23)cc1 | 0 | 0 | 0 | 0
Cc1cccc2cc(C(c3nnnn3C(C)(C)C)N(Cc3ccco3)CC3CCCO3)c(=O)[nH]c12 (stereo not drawn) | 0 | 0 | 21568 | 0
COc1ccc(OC)c(CCNC(=O)CC2(CC3=NS(=O)(=O)c4ccccc4N3)CCCC2)c1 | 0 | 0 | 0 | 0
CC(C)(C)c1nc2c(Br)cc(Br)cc2c(=O)o1 | 0 | 0 | 0 | 0
Fc1cccc(CO/N=C/c2c(-c3ccccc3)nc3ccc(Cl)cn23)c1 | 0 | 0 | 16783 | 0
CC(Sc1cnccn1)C(=O)O (stereo not drawn) | 0 | 0 | 0 | 0
